Hits are enriched below; roughly 11% of the tested compounds scored in any of these assays.
HP1b chromo inh: blocks HP1-beta chromodomain binding to methylated histone tails; Potency, µM (series often up to 114 µM), inactives show top-dose activity change, negative = inhibition, most hits filed as inhibitors; P83916; 0.56% of 390,000 active; AID 540317; AlphaScreen HP1-beta / biotin-H3K9me3 peptide binding; also: nearly all actives have a fitted effect of over 70% in size
Target sequence (P83916 whole entry, looked up): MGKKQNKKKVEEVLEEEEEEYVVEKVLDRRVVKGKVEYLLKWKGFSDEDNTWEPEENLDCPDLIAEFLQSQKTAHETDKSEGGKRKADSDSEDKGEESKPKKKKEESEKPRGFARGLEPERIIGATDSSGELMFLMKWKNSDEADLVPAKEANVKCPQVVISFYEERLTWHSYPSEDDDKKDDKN
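HP1-beta protein (50 nM final) preincubated 30 min at room temperature with biotinylated H3(1-18)K9me3 peptide (50 nM) in PBS pH 7.4, 0.01% Tween-20, then compound added for 30 min. AlphaScreen streptavidin donor/nickel chelate acceptor beads (10 ug/mL final), 30 min dark, luminescence read.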
G9a block: G9a (human) methyltransferase inhibition. Q96KQ7. G9a H3K9 monomethylation, AlphaScreen, 2 h. Potency, µM (highest dose often 102 µM), inactives show at the highest dose activity, negative = inhibition, usual class: inhibitors. 8.8% of 350,000 active. AID 504332; also: % is scaled to controls: 0 for no effect and ±100 for the full control effect; nearly all actives have a fitted effect of over 75% in size
Target sequence (Q96KQ7 913-1193 limits assumed): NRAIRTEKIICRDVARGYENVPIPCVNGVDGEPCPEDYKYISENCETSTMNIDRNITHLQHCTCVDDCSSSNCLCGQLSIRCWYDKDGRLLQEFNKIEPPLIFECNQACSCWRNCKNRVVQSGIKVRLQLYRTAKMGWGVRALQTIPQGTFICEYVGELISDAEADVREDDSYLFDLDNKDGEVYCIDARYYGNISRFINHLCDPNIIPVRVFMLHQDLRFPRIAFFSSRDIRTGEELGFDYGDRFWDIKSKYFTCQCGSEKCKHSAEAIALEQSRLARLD
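Step 1: enzyme (final 20 nM) with compound, 15 min RT. Step 2: substrate peptide 500 nM and SAM 20 uM, 2 h RT. Step 3: anti-H3K9me1 antibody and AlphaScreen beads, 10 min, then plate read.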
JMJD2A Tudor inh: JMJD2A Tudor domain (human) inhibition; O75164; AlphaScreen JMJD2A-Tudor / H3K4me3 peptide binding; Potency, µM (series often up to 114 µM), for the others: at the highest dose activity change, negative = inhibition, hits mostly inhibitors; 4.4% of 390,000 active; AID 504339; also: % is scaled to controls: 0 for no effect and ±100 for the full control effect; nearly all actives have a fitted effect of over 50% in size
BAZ2B block: blocks human BAZ2B. Q9UIF8. AlphaScreen BAZ2B-H3K14Ac peptide displacement. Potency, µM (top dose mostly 114 µM), without a hit: at the highest dose activity change, negative = inhibition, most hits filed as inhibitors. 4.4% of 360,000 active. AID 504333; also: % is scaled to controls: 0 for no effect and ±100 for the full control effect; nearly all actives have a fitted effect of over 60% in size
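In this displacement format the biotinylated H3(5-23) peptide acetylated at Lys14 serves as ligand at 50 nM, with BAZ2B at 50 nM in PBS pH 7.4 containing 0.01% Tween-20. Donor and acceptor beads are 10 ug/mL final.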
L3MBTL1 block: inhibitors of human L3MBTL1; Q9Y468; AlphaScreen L3MBTL1–H3K9me1 peptide binding; Potency, µM (titrated, usually from 57.1 µM), without a hit: top-dose activity, negative = inhibition, most hits filed as inhibitors; 0.66% of 230,000 active; also: % is scaled to controls: 0 for no effect and ±100 for the full control effect; nearly all actives have a fitted effect of over 60% in size
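Read-out is AlphaScreen signal from streptavidin donor and nickel chelate acceptor beads (10 ug/mL final each) bridging L3MBTL1 (50 nM) and biotinylated K9-monomethylated H3(1-15) peptide (75 nM), after 30 min compound exposure at room temperature.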
The depositor's hits bear a star; [ ] = another dose, or the depositor's remark. Calls follow the shape of the dose curve; as a rule, active = well fitted inhibition curve with a large enough effect; inconclusive = small, poorly fitted or top-dose-only effect; inactive = no such curve, though single readings can be large or run the other way. Potency is read from the fitted curve at half-maximal effect.

Screening N#Cc1c(NC(=O)CSc2nnc(-c3ccco3)n2-c2ccccc2)sc2c1CCC2 returned HP1b chromo inh 10%, G9a block inconclusive, JMJD2A Tudor inh -15% and BAZ2B block -28%.
For Cc1cccc(C)c1OCCCN1CCCC1 the results were HP1b chromo inh inconclusive, G9a block 10µM*, JMJD2A Tudor inh 2.5µM* and BAZ2B block 50µM*.
For Nc1cc(-c2ccc(Cl)cc2)nn1S(=O)(=O)c1cccc2nsnc12 the results were HP1b chromo inh -22%, G9a block 40µM*, JMJD2A Tudor inh 45µM* and BAZ2B block inconclusive.
For CCn1cc(C(=O)O)c(=O)c2cc(F)c(N3CCN(C(=S)NC(=O)c4ccc(F)cc4)CC3)cc21 the results were HP1b chromo inh 42%, JMJD2A Tudor inh -19%, BAZ2B block inconclusive and L3MBTL1 block 12%.
Screening CC(Cc1ccccc1)NC(=O)c1cc([N+](=O)[O-])ccc1Cl (configuration not stated) returned HP1b chromo inh 23%, G9a block 18%, JMJD2A Tudor inh -7%, BAZ2B block -17% and L3MBTL1 block -11%.
`CC[C@]12c3[nH]c4ccccc4c3CCN1C(=O)C(CC(=O)NCc1ccco1)C[C@@H]2C(=O)N1CCN(C(=O)c2ccco2)CC1` (some centres not stated) gave HP1b chromo inh 7%, JMJD2A Tudor inh -24% and L3MBTL1 block 0%.
`Nc1ccc(C2=Nc3cccc4cccc(c34)N2)cc1` gave HP1b chromo inh 25%, G9a block inconclusive, JMJD2A Tudor inh -23%, BAZ2B block 50µM* and L3MBTL1 block -12%.
CC1=NOC(=O)/C1=C\c1ccc(-c2cccc(Cl)c2)o1 was read as HP1b chromo inh 0%, G9a block 25µM*, JMJD2A Tudor inh inconclusive, BAZ2B block inconclusive and L3MBTL1 block -7%.
For CC(=O)N1CCc2cc(CNS(=O)(=O)c3ccc(F)cc3)ccc21 the results were HP1b chromo inh 27%[57 µM], G9a block 7%[59 µM], JMJD2A Tudor inh 9% and BAZ2B block 4%.
`CC(C)c1ccc(NC(=O)C2CCCN(S(=O)(=O)c3cccc4nsnc34)C2)cc1` (configuration not stated) gave HP1b chromo inh 17%, G9a block 1%[59 µM] and JMJD2A Tudor inh -15%.
`CCN(CC)S(=O)(=O)c1ccc(C(=O)NCc2n[nH]c(=S)n2-c2ccc(Cl)c(Cl)c2)cc1` gave HP1b chromo inh 1%, G9a block 16µM*, JMJD2A Tudor inh -31% and BAZ2B block -37%.
Screening O=C(c1cnccn1)N1CCC2(CCN(Cc3ccncc3)CC2)CC1 returned G9a block 4%[12.7 µM].
COc1cccc(N2CC(NC(=O)CCCc3ccccc3)CC2=O)c1 (configuration not stated) was read as HP1b chromo inh 27%, G9a block -10%[59 µM], JMJD2A Tudor inh -8% and BAZ2B block -1%.
`Brc1ccc(CSc2nnc3ccccn23)cc1` gave HP1b chromo inh 70%, G9a block 1%, JMJD2A Tudor inh -7%[11.4 µM], BAZ2B block -3% and L3MBTL1 block 2%.
For COc1ccc(C2C(C(=O)Nc3ccc(C)cc3C)=C(C)Nc3nc(SC)nn32)cc1OC (configuration not stated) the results were HP1b chromo inh 7%, G9a block 11%[59 µM], JMJD2A Tudor inh -15% and BAZ2B block 1%.
For Cc1ccccc1-c1cncnc1NCc1cccs1 the results were G9a block 13%[0.501 µM].
CCN1/C(=C/c2ccc3cc(C)ccc3[n+]2CC)Sc2cc(C)c(C)cc21 was read as HP1b chromo inh inconclusive, G9a block 14µM*, JMJD2A Tudor inh inconclusive, BAZ2B block 45µM* and L3MBTL1 block inconclusive.
CC(=O)Nc1ccc2c(c1)Cc1cc(N3C(=O)C=CC3=O)ccc1-2 was read as HP1b chromo inh inconclusive and JMJD2A Tudor inh 7.1µM*.
`COc1ccc(CNC(=O)CCNC(=O)N2CCn3c2nc2ccccc23)cc1` gave HP1b chromo inh 34%, G9a block 45µM*, JMJD2A Tudor inh 40µM* and BAZ2B block -17%[57.1 µM].
O=C(NCCN1CCOCC1)c1ccc(NS(=O)(=O)c2cccc([N+](=O)[O-])c2)cc1 was read as HP1b chromo inh 14%, G9a block 50µM*, JMJD2A Tudor inh -2%, BAZ2B block 14% and L3MBTL1 block 3%.
CC1CCCN(C(=O)c2ccc3c(c2NCCO)C(=O)c2ccccc2C3=O)C1 (configuration not stated) was read as HP1b chromo inh 50µM*, G9a block 2%[12.7 µM], JMJD2A Tudor inh 45µM* and BAZ2B block 40µM*.
For O=C1Nc2ccccc2SC(c2ccccc2)C1O (configuration not stated) the results were HP1b chromo inh -30%, G9a block 10µM*, JMJD2A Tudor inh 56µM* and BAZ2B block 40µM*.
Screening CC(=O)Nc1ccc(S(=O)(=O)N2CCC(N3CCCCC3)CC2)cc1 returned HP1b chromo inh 32%[57 µM], G9a block -3%, JMJD2A Tudor inh -7% and BAZ2B block -5%.
`CCN(CC)CCNC(=O)c1c(O)c2cccc3c2n(c1=O)CCC3` gave HP1b chromo inh 10%, G9a block 56µM*, JMJD2A Tudor inh -20%, BAZ2B block -13% and L3MBTL1 block -1%.
`C#CCOc1ccc(/C=C2/C(=O)ON=C2C)cc1Br` gave HP1b chromo inh 8%, G9a block 35µM*, JMJD2A Tudor inh -9% and BAZ2B block -5%.
`Cc1ccccc1OCc1nc(C#N)c(N2CCCC2)o1` gave HP1b chromo inh 20%, G9a block 28µM*, JMJD2A Tudor inh 0%, BAZ2B block 45µM* and L3MBTL1 block inconclusive.
`Cc1ccc(OCc2ccc(-c3nc(C#N)c(N4CCC(C)CC4)o3)o2)cc1` gave HP1b chromo inh -21%, G9a block 10µM*, JMJD2A Tudor inh -34% and BAZ2B block inconclusive.
`CN(C)CCCN(C(=O)CCS(=O)(=O)c1ccccc1)c1nc2cc3c(cc2s1)OCO3` gave HP1b chromo inh 35%, JMJD2A Tudor inh -21% and BAZ2B block -11%.
Screening CCn1c(=O)c2ccccc2n(CC(=O)NC2CCCCC2)c1=O returned HP1b chromo inh 16%, G9a block 3%, JMJD2A Tudor inh -8% and BAZ2B block -10%.
`Cc1cc(C)cc(C(=O)NCC(=O)OCC(=O)N2c3ccccc3NC(=O)C2(C)C)c1` gave HP1b chromo inh 32%, G9a block -46%[59 µM], JMJD2A Tudor inh -1%, BAZ2B block 45µM* and L3MBTL1 block 18µM*.
For O=[N+]([O-])c1cc(-c2n(-c3ccccn3)c3ccccc3[n+]2-c2ccccn2)ccc1Cl the results were HP1b chromo inh -7%, G9a block 50µM*, JMJD2A Tudor inh -34%, BAZ2B block 45µM* and L3MBTL1 block -12%.

Compound activity as filed in PubChem BioAssay.
